High-throughput results as filed in PubChem.
Sampled rows, rich in hits. Any-hit rate of the full collection: about 11%.
Pf growth 96h – Primary qHTS for delayed death inhibitors of the malarial parasite plastid, 96 hour incubation; Potency, µM (top dose mostly 28.7 µM), for the others: top-dose activity change, negative = inhibition, actives largely listed as inhibitors; P. falciparum luciferase reporter growth, 96 h; 320,000 tested, 6.9% active; also: % is scaled to controls: 0 for no effect and ±100 for the full control effect
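Compounds incubated with erythrocytes infected by luciferase-expressing P. falciparum (2% hematocrit, 0.05% parasitemia final) for 96 hours, 37 C in 5% CO2. Growth inhibition scored as decreased luciferase luminescence.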
Pf growth 48h – Primary qHTS for delayed death inhibitors of the malarial parasite plastid, 48 hour incubation; P. falciparum luciferase growth in erythrocytes, 48 h; Potency, µM (doses to about 28.7 µM), without a hit: at the highest dose activity change, negative = inhibition, actives largely listed as inhibitors; AID 504832, 2011; 310,000 tested, 5.9% active; also: % is scaled to controls: 0 for no effect and ±100 for the full control effect
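A one-generation exposure of luciferase-tagged malaria parasites in RPMI 1640/Albumax erythrocyte culture, 37 C and 5% CO2. Inhibition is inferred from decreased luminescence after adding detection reagent.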
NS1 function inh – qHTS Assay for Inhibitors of Influenza NS1 Protein Function; Potency, µM (series often up to 46.1 µM), inactives show top-dose activity, positive = more growth; 270,000 tested, 0.4% active; calls by dose curve; also: actives are rising curves; nearly all actives have a fitted effect of over 50% in size
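Compounds were scored for reversing the slow growth caused by influenza A NS1 in S. cerevisiae, measured by optical density at 600 nm. Assay medium contained 2% galactose at pH 6.0; NS1-free yeast of the same strain were the positive control.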
HCV inhibitor – qHTS Assay for Inhibitors of Hepatitis C Virus (HCV); Potency, µM (titrated, usually from 41.8 µM), for inactives: at the top dose activity change, negative = inhibition, actives largely listed as inhibitors; Huh7.5.1 HCVcc-Cre infection, luciferase reporter, 44 h; 340,000 tested, 3.4% active; also: % is scaled to controls: 0 for no effect and ±100 for the full control effect
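HCVcc-Cre virus at an moi near 0.5 was added right after compound to cells cultured 4 h from seeding (1,000 cells/well). Luciferase activity was determined 44 h later, 15 min after substrate addition at RT.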
VACV mCherry inh – qHTS for Stage-Specific Inhibitors of Vaccinia Orthopoxvirus: mCherry Reporter Primary qHTS. Potency, µM (highest dose often 36.5 µM), for the others: at the top dose activity change, negative = inhibition, usual class: inhibitors. Vaccinia virus mCherry reporter infection, fluorescence. 310,000 tested, 0.63% active; calls by dose curve; tested in A549 cells; also: % is scaled to controls: 0 for no effect and ±100 for the full control effect; nearly all actives have a fitted effect of over 35% in size
Vaccinia Venus – qHTS for Stage-Specific Inhibitors of Vaccinia Orthopoxvirus: Venus Reporter Primary qHTS; Vaccinia virus Venus reporter expression, fluorescence; 330,000 tested, 0.46% active; Potency, µM (doses to about 36.5 µM), for inactives: at the top dose activity change, negative = inhibition, hits mostly inhibitors; calls by dose curve; tested in A549 cells; also: % is scaled to controls: 0 for no effect and ±100 for the full control effect; nearly all actives have a fitted effect of over 30% in size
The depositor's hits bear a star; [ ] = dose if it differs, or a comment. Unless noted, calls follow the shape of the dose curve; as a rule, active = well fitted inhibition curve with a large enough effect; inconclusive = small, poorly fitted or top-dose-only effect, or another doubt; inactive = no such curve, though single readings can be large or run the other way. Potency is read from the fitted curve at half-maximal effect.

Results for Nc1nonc1-c1noc(CCCOc2ccc(Cl)cc2Cl)n1 ?
Pf growth 96h: 5.2µM*; Pf growth 48h: -23%; NS1 function inh: 9%; HCV inhibitor: inconclusive

How did O=C(Cn1cc([N+](=O)[O-])cn1)NCC1CCCO1 (configuration not stated) do in these assays?
Pf growth 96h: 152%; Pf growth 48h: -15%; NS1 function inh: 20%; HCV inhibitor: 14%; VACV mCherry inh: inactive; Vaccinia Venus: -15%

What do the screens show for `COc1cc(C(C)=O)ccc1OCc1cc(C(=O)N2CCSCC2)no1`?
Pf growth 96h: inconclusive; Pf growth 48h: 45%; NS1 function inh: 1%; HCV inhibitor: -15%; VACV mCherry inh: -9%; Vaccinia Venus: -10%

Results for COc1ccc(C(=O)CC(Nc2ccc([N+](=O)[O-])cc2)c2ccc(Cl)cc2)cc1 (configuration not stated) ?
Pf growth 96h: 9.3µM*; Pf growth 48h: 3.3µM*; NS1 function inh: 5%; HCV inhibitor: inconclusive

How did COc1ccc(CC(=O)NNC2=Nc3cccc4cccc2c34)cc1OC do in these assays?
Pf growth 96h: 2%; Pf growth 48h: 9%; NS1 function inh: 3%; HCV inhibitor: -17%

How did CNC(=O)c1ccsc1NC(=O)c1sc2ccccc2c1Cl do in these assays?
Pf growth 96h: 113%; Pf growth 48h: 105%; NS1 function inh: 11%; HCV inhibitor: 11µM*; VACV mCherry inh: 8%; Vaccinia Venus: -4%

How did COc1cc2c(cc1NC(=S)Nc1cccc3ccccc13)oc1ccccc12 do in these assays?
Pf growth 48h: -28%; NS1 function inh: 26%; HCV inhibitor: 2.5µM*; Vaccinia Venus: -16%

What do the screens show for `Cn1c(NCC(O)c2ccccc2)nc2c1c(=O)n(Cc1ccc(Cl)c(Cl)c1)c(=O)n2C` (configuration not stated)?
HCV inhibitor: inconclusive; Vaccinia Venus: 10µM*

Results for NNc1nc2c(-c3cccc(C(F)(F)F)c3)nnn2c2ccccc12 ?
Pf growth 96h: 26%; Pf growth 48h: 6.6µM*; NS1 function inh: 1%; HCV inhibitor: 14µM*; VACV mCherry inh: inconclusive; Vaccinia Venus: 4%

Results for CCCN1CCN(S(=O)(=O)c2ccc3c(c2)CC(C)N3C(=O)C2CC2)CC1 (configuration not stated) ?
Pf growth 96h: inconclusive; Pf growth 48h: 0%; NS1 function inh: 3%; HCV inhibitor: -3%; VACV mCherry inh: -15%; Vaccinia Venus: -7%

Results for Cc1cc(C)n(NC(=S)NC2CCCC2)c(=O)c1C#N ?
Pf growth 96h: 0%; Pf growth 48h: 0%; NS1 function inh: 1%; HCV inhibitor: 5%; VACV mCherry inh: inactive[7.34 µM]; Vaccinia Venus: -18%[7.34 µM]

Results for CCCc1ccc(OCc2nc(-c3ccc(NC(=O)c4cccs4)cc3)no2)cc1 ?
Pf growth 96h: inconclusive; Pf growth 48h: 1.9µM*; NS1 function inh: -4%; HCV inhibitor: 8%; VACV mCherry inh: -5%; Vaccinia Venus: -1%

What do the screens show for `OC(COC(c1ccccc1)c1ccccc1)CN1CCc2ccccc2C1` (configuration not stated)?
Pf growth 96h: inconclusive; Pf growth 48h: inconclusive; NS1 function inh: -6%; HCV inhibitor: inconclusive; VACV mCherry inh: -23%; Vaccinia Venus: -14%

How did CCN(CC)C(=O)CSc1nnc2c3ccccc3n(C)c2n1 do in these assays?
Pf growth 96h: inconclusive; Pf growth 48h: 10%; NS1 function inh: -14%; HCV inhibitor: -14%; VACV mCherry inh: 1%; Vaccinia Venus: -5%

What do the screens show for `CC#CC#Cc1cccc(=O)o1`?
Pf growth 96h: 10µM*; Pf growth 48h: 12µM*; NS1 function inh: -51%; HCV inhibitor: inconclusive; VACV mCherry inh: -19%; Vaccinia Venus: -20%

Results for COc1cc2c(cc1NC(=O)CSc1ccc(C)cc1)oc1ccccc12 ?
Pf growth 96h: 86%; Pf growth 48h: 13%; NS1 function inh: 2%; HCV inhibitor: 10µM*
